# Reference: the supplement of paper PMC10849652
# Of roughly 7,900 targets only a part is listed; those with a hit were picked by preference. About 0.6% of all pairs of compound and target were hits.
# Compound: CCn1cc(-c2ccnc3[nH]c(-c4cccc(CN(C)C)c4)cc23)c(-c2ccc(NC(=O)N(C)C)cc2)n1
# Assay: log2 fold change, soluble protein after heating vs DMSO (PISA); higher = thermal stabilisation; K562 cells, 10 uM, 30 min; active = over 0.2 and 3.5 SD of the protein, either way, in both replicates (recomputed)
# In short: (§1)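 For each measurement, 10 μM compound was applied for 30 min to K562 cells at 2×10^6 cells/mL. Aliquots were heated for 3 min across 48°C-58°C, pooled, and extracted in PBS with 0.5% NP-40 at 4°C; the supernatant after 21,000xg for 90 min was soluble protein. This was quantified by TMTpro 16plex LC-MS/MS with channel sums equalised, and thermal stability was reported relative to control samples from duplicates, on a log2 fold-change scale.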
# Chain of UniProt P25685 (P25685 whole entry, looked up): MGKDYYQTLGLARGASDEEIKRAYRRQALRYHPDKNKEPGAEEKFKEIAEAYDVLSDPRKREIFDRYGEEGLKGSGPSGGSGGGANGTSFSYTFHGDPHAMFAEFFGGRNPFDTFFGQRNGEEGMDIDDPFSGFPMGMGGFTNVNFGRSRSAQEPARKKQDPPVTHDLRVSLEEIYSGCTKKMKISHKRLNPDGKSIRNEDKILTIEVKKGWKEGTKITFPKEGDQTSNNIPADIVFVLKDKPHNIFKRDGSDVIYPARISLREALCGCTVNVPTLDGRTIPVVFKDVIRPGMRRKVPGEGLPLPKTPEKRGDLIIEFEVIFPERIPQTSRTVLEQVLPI
# Chain of UniProt Q9BPY3 (Q9BPY3 whole entry, looked up): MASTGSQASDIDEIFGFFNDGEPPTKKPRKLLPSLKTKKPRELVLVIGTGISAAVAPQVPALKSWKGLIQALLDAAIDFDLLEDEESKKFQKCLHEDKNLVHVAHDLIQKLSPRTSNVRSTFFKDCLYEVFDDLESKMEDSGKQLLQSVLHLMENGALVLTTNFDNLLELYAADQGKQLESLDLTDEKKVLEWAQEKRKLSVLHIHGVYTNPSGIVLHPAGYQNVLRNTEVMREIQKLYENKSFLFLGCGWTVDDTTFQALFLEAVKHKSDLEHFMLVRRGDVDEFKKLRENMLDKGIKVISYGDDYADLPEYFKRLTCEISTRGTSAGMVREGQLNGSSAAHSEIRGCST
# Chain of UniProt Q9H777 (Q9H777 whole entry, looked up): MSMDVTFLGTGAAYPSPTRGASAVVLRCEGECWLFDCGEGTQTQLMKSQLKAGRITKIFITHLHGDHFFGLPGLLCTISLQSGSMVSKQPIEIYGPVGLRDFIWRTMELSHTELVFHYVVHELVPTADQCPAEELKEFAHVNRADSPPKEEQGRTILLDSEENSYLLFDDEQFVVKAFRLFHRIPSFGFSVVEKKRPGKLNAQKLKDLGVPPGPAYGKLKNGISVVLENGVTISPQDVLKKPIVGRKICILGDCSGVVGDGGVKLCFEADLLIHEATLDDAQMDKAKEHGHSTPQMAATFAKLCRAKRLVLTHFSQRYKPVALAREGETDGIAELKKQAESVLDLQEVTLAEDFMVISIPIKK
# Chain of UniProt O43237 (O43237 whole entry, looked up): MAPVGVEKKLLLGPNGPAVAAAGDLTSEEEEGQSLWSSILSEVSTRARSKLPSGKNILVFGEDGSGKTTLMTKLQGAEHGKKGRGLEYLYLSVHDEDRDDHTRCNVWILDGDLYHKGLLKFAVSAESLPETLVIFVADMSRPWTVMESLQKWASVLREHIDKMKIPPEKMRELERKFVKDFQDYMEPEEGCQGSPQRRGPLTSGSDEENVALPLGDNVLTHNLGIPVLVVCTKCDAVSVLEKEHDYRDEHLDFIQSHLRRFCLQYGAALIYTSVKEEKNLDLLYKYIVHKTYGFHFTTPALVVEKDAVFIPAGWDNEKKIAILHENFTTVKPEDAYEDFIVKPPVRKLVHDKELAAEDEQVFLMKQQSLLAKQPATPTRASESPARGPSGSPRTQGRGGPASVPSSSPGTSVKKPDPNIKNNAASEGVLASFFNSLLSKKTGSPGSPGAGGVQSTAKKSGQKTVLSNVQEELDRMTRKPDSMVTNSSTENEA
# Chain of UniProt Q9UBR2 (Q9UBR2 whole entry, looked up): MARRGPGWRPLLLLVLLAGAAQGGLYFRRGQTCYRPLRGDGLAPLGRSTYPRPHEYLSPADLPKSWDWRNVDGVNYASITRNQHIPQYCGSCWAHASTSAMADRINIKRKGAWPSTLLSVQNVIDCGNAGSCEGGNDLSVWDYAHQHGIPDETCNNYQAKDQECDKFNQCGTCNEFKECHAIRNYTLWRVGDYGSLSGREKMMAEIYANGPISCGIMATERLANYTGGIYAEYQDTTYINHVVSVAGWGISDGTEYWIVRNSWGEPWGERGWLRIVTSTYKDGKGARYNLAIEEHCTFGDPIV
# Chain of UniProt Q9NXW2 (Q9NXW2 whole entry, looked up): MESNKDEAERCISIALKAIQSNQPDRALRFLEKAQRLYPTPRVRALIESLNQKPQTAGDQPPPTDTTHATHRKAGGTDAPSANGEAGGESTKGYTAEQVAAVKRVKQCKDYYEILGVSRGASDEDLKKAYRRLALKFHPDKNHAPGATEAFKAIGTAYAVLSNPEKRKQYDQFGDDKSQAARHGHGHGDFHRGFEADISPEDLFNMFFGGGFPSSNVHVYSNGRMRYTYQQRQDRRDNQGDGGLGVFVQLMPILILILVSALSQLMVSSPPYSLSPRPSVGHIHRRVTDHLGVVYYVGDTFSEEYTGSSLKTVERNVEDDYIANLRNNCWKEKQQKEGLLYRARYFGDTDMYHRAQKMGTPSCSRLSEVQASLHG
# Chain of UniProt Q9UER7 (Q9UER7 whole entry, looked up): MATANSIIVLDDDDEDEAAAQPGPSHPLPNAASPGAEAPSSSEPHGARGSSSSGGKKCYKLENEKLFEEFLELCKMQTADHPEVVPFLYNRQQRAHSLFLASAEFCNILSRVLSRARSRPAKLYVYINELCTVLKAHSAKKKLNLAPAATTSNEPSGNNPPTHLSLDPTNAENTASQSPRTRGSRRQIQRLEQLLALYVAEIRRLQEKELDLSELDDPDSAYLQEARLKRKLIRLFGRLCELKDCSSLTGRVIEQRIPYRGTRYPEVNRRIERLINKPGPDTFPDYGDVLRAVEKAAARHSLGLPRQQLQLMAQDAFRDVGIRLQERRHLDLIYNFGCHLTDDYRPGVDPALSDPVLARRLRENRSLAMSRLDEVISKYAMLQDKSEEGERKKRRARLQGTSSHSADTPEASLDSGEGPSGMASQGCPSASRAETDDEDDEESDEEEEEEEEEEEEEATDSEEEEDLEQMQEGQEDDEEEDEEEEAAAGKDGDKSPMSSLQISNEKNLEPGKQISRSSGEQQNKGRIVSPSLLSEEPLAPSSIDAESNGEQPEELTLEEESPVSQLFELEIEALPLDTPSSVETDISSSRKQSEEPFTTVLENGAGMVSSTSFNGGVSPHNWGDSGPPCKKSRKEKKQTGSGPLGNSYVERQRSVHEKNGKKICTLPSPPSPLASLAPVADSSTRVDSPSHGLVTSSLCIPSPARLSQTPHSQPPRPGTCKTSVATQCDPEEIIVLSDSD
# Chain of UniProt Q5W0V3 (Q5W0V3 whole entry, looked up): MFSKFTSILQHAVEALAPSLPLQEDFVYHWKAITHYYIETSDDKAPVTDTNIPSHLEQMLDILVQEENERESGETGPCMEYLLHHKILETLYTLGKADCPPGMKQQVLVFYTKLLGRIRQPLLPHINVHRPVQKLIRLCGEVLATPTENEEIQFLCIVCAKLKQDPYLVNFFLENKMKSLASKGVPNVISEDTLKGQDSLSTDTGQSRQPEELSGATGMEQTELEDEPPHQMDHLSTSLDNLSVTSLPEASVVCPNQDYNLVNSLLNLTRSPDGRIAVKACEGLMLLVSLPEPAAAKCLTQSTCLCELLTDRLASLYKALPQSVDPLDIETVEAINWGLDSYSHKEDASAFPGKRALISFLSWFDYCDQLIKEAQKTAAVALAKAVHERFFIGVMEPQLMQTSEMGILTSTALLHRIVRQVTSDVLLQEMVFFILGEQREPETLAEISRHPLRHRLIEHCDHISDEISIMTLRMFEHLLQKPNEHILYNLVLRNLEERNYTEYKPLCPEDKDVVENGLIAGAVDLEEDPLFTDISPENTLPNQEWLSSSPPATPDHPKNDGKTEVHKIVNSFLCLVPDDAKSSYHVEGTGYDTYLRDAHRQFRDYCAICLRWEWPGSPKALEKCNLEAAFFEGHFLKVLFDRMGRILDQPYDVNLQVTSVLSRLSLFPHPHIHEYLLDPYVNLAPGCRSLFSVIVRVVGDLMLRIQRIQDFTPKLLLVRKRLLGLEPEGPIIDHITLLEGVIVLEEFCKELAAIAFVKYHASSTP
# Chain of UniProt Q8N5C7 (Q8N5C7 whole entry, looked up): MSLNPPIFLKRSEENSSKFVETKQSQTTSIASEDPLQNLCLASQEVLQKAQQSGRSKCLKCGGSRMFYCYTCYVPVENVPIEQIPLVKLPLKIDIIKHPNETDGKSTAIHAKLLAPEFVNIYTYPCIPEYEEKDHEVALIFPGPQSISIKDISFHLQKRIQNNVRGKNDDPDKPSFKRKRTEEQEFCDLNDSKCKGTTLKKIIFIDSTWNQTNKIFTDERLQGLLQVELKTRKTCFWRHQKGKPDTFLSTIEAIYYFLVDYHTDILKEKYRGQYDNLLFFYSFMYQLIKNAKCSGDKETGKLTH
# Chain of UniProt Q07973 (Q07973 whole entry, looked up): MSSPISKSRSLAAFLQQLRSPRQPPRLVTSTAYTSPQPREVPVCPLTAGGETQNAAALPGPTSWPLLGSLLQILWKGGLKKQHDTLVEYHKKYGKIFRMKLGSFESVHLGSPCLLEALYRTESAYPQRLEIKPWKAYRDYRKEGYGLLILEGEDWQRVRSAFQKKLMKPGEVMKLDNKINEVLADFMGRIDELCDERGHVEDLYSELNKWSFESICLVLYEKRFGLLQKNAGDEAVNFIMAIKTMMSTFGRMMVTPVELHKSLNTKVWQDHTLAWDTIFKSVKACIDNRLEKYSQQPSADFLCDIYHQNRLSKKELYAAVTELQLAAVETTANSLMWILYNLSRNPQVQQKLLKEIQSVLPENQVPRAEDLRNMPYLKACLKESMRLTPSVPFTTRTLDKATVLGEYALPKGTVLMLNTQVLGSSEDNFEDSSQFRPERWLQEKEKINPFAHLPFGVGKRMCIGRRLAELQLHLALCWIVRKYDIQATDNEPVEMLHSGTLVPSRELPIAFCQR
# Chain of UniProt Q9NSI2 (Q9NSI2 whole entry, looked up): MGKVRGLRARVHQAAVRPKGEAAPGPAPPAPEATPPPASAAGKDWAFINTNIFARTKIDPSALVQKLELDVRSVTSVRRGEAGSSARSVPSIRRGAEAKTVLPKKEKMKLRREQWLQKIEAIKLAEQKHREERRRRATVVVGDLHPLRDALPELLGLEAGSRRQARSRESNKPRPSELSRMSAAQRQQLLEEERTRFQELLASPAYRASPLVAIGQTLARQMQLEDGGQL
# Chain of UniProt Q8N8J7 (Q8N8J7 whole entry, looked up): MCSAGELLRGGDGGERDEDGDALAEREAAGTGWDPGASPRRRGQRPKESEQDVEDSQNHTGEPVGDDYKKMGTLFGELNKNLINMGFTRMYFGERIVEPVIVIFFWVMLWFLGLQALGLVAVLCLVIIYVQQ
row,Target,log2 fold change
1,FAM207A (UniProt Q9NSI2),0.023 (inactive)
2,FAM160B1 (UniProt Q5W0V3),-0.057 (inactive)
3,EDC3 (UniProt Q96F86),-0.031 (inactive)
4,DNAJB1 (UniProt P25685),-0.026 (inactive)
5,EEF2K (UniProt O00418),0.028 (inactive)
6,CYB561A3 isoform 2 (UniProt Q8NBI2),-0.241 (inactive)
7,DNAJB12 (UniProt Q9NXW2),0.024 (inactive)
8,DDB1 (UniProt Q16531),0.009 (inactive)
9,FAM3A (UniProt P98173),0.066 (inactive)
10,EXOSC10 (UniProt Q01780),-0.222 (inactive)
11,FAM118B (UniProt Q9BPY3),-0.067 (inactive)
12,CTSZ (UniProt Q9UBR2),0 (inactive)
13,DOCK8 (UniProt Q8NF50),-0.094 (inactive)
14,DHRS3 (UniProt O75911),0.001 (inactive)
15,EIF2AK3 (UniProt Q9NZJ5),0.106 (inactive)
16,ELAC1 (UniProt Q9H777),-0.488 (active)
17,FAM118A (UniProt Q9NWS6),-0.075 (inactive)
18,DTWD1 (UniProt Q8N5C7),-0.033 (inactive)
19,DNAH11 (UniProt Q96DT5),0.176 (inactive)
20,DYNC1LI2 (UniProt O43237),-0.041 (inactive)
21,DAXX (UniProt Q9UER7),-0.102 (inactive)
22,DLD (UniProt P09622),-0.007 (inactive)
23,CWF19L2 (UniProt Q2TBE0),0.094 (inactive)
24,DYRK1A isoform 2 (UniProt Q13627),-0.05 (inactive)
25,FAM241A (UniProt Q8N8J7),0.037 (inactive)
26,CTSH (UniProt P09668),0.057 (inactive)
27,CYP24A1 (UniProt Q07973),0.065 (inactive)
28,CTNNB1 (UniProt P35222),-0.304 (inactive)

# Compound: CN(C)CC(=O)Nc1ccc2[nH]c(=O)c3ccccc3c2c1
# Assay: as above
# In short: as §1
row,Target,log2 fold change
1,FAM207A (UniProt Q9NSI2),0.05 (inactive)
2,FAM160B1 (UniProt Q5W0V3),-0.052 (inactive)
3,EDC3 (UniProt Q96F86),0.058 (inactive)
4,DSN1 (UniProt Q9H410),0.007 (inactive)
5,DNAJB1 (UniProt P25685),-0.01 (inactive)
6,EEF2K (UniProt O00418),0.096 (inactive)
7,DNAJB12 (UniProt Q9NXW2),0.022 (inactive)
8,DDB1 (UniProt Q16531),-0.005 (inactive)
9,FAM3A (UniProt P98173),0.019 (inactive)
10,EXOSC10 (UniProt Q01780),-0.169 (inactive)
11,EEF1A1 (UniProt P68104),0.165 (inactive)
12,FAM118B (UniProt Q9BPY3),0.11 (inactive)
13,CTSZ (UniProt Q9UBR2),-0.026 (inactive)
14,DOCK8 (UniProt Q8NF50),-0.009 (inactive)
15,DNAJC24 (UniProt Q6P3W2),-0.027 (inactive)
16,DHRS3 (UniProt O75911),-0.054 (inactive)
17,ELAC1 (UniProt Q9H777),0 (inactive)

row,Target,log2 fold change
1,EIF4G3 isoform 3 (UniProt O43432),0.039 (inactive)
2,FAM118A (UniProt Q9NWS6),0.222 (inactive)
3,CTNNBL1 (UniProt Q8WYA6),0.012 (inactive)
4,DTWD1 (UniProt Q8N5C7),0.036 (inactive)
5,DOLPP1 (UniProt Q86YN1),0.133 (inactive)
6,DNAH11 (UniProt Q96DT5),-0.111 (inactive)
7,FAM193B (UniProt Q96PV7),-0.442 (inactive)
8,DYNC1LI2 (UniProt O43237),0.024 (inactive)
9,DAXX (UniProt Q9UER7),-0.077 (inactive)
10,DENND10 (UniProt Q8TCE6),0.076 (inactive)
11,DLD (UniProt P09622),-0.012 (inactive)
12,DYRK1A isoform 2 (UniProt Q13627),0.014 (inactive)
13,EIF4E2 (UniProt O60573),0.063 (inactive)
14,FAM241A (UniProt Q8N8J7),-0.093 (inactive)
15,CTSH (UniProt P09668),0.001 (inactive)
16,CYP24A1 (UniProt Q07973),-0.175 (inactive)
17,CTNNB1 (UniProt P35222),-0.151 (inactive)
